TWEAK-Fn14 inh: TWEAK-Fn14 signaling inhibition | TWEAK-stimulated Fn14 reporter cells, luciferase luminescence, 8 h | inhibition, % at 10 µM | 2% of 360,000 active | AID 1159606; in the data active = inhibition above about 50%
Peg3 prom inh: reduces Peg3 promoter-driven luciferase expression in HeLa. HeLa PEG-Prom luciferase reporter, luminescence, overnight. inhibition, % at 20 µM. 1.7% of 360,000 active. AID 588405;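 active = inhibition of at least 50% at 20 µM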
TRPM1 prom inh: inhibitors of MITF-driven TRPM1 promoter in melanoma cells. SK-MEL-5 TRPM1 promoter luciferase, 24 h. inhibition, % at 12.5 µM. 0.83% of 330,000 active;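 active = mean inhibition across replicates of 60% or more, whatever share of single replicates reaches that level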
TROY NFkB inh: inhibitors of TROY-dependent NF-kB signaling | inhibition, % at 10 µM | AID 1347056 | Q293 LMP1-TROYcd NF-kB luciferase reporter, 4 h | 0.98% of 360,000 active;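 active = compounds whose plate-normalised and pattern-corrected inhibition of the luciferase reporter signal at the single screening dose is 50% or more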
LMP1 NFkB inh: Epstein-Barr LMP1 NF-kappaB reporter inhibition; 0.69% of 350,000 active; inhibition, % at 12.5 µM; LMP1-induced NF-kappaB luciferase reporter cells, luminescence; AID 504558; in the data active = inhibition above about 41%;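 note: 0% = neutral control wells and 100% = reference inhibitor control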
HIF-2a inh: blocks HIF-2a reporter activity. 786-0 RCC cells HIF-2a reporter, luciferase luminescence, overnight. inhibition, % at 18.8 µM. 0.72% of 360,000 active. AID 624352;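 active = inhibition of the luminescence signal of 40% or more relative to plate controls, in a single-dose primary screen at 18.75 µM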
* = called active by the depositor; ? = inconclusive; nt = no result shown; ! = not confirmed by another sample. Compounds with a hit are over-represented: about 4% of the library has one in this group of screens.

SMILES	TWEAK-Fn14 inh	Peg3 prom inh	TRPM1 prom inh	TROY NFkB inh	LMP1 NFkB inh	HIF-2a inh
COc1cccc(CN(C)C(=O)CNC(=O)c2ccc(-c3ccccc3)cc2)c1OC	51*	-14	16	36	23	-18
CC(C)Oc1ccc(C(=O)NC2CCCCC2)cc1	-14	-194	-70	-50	-2	-176
O=S1(=O)CC(N2CCCC2)CN1Cc1cn(Cc2cccc(Cl)c2)nn1 (stereo not drawn)	-9	nt	nt	6	nt	0
O=C(O)c1ccccc1C(c1ccc(O)cc1)c1ccc(O)cc1	0	-6	0	4	-1	21
O=C1/C(=C\c2ccccc2)CCC/C1=C/c1ccccc1	13	-10	10	-15	-26	-11
CCCc1nnc(NC(=O)c2nc(S(=O)(=O)Cc3ccc(C)cc3)ncc2Cl)s1	95*	103*	69*	62*	22	-1
CCC(=C(c1ccc(O)cc1)c1ccc(OCCN(C)C)cc1)c1ccccc1	7	-12	nt	-12	4	5
CCC1CCCCN1CC(=O)c1c(C)[nH]c2ccc(OC)cc12 (stereo not drawn)	85*	-9	0	-3	4	12
CC(C)CNc1cc(N2CCCC2)ccc1[N+](=O)[O-]	14	54*	4	2	7	11
COc1cc(/C=N/Nc2nc(-c3ccc(S(=O)(=O)N(C)C)cc3)cs2)ccc1O	81*	8	25	12	5	-19
CC(=C\c1ccccc1)/C=C1/SC(=S)N(CCC(=O)O)C1=O	55*	-34	5	9	0	81*
Cc1cc(Nc2ccccc2)c2c([N+](=O)[O-])cc(C)c(C)c2n1	-2	-10	-1	-17	42*	7
O=C(CN1C(=O)c2ccccc2S1(=O)=O)N1CCN(c2ccccc2F)CC1	9	18	-1	-28	-3	-7
CCc1ccc2oc(C(=O)Nc3nonc3C)c(C)c2c1	37	-426	-53	35	-42	-210
CCc1ccc2nc(N(CCCN(C)C)C(=O)c3ccc(C(=O)c4ccccc4)cc3)sc2c1	-15	102*	-7	-31	-1	-3
CN(C)C(=O)CSc1cccc2cccnc12	96*	33	42	6	-37	27
CN(C)c1cccc2c(S(=O)(=O)Nc3ccccn3)cccc12	84*	-1	10	62*	-19	3
O=C(CC1SC(N2CCCC2)=NC1=O)Nc1ccc(C(=O)NCc2ccc(F)cc2)cc1 (stereo not drawn)	-1	-7	1	-23	-13	-1
CCCc1[nH]nc2c1C(c1ccsc1)C(C#N)=C(N)O2 (stereo not drawn)	45	-9	15	44	1	19
COc1ccc(OCC(=O)N/N=C/c2cccn2-c2cccc(C(=O)O)c2)cc1	1	-2	4	-19	8	-3
O=C(NCC(=O)N1CCN(Cc2c(F)cccc2Cl)CC1)c1cccs1	3	-3	nt	4	2	8
O=C(CN1C(=O)c2ccccc2S1(=O)=O)c1ccccc1F	93*	5	26	78*	45*	7
CCOC(=O)C1=CCN(S(=O)(=O)c2ccc(C)cc2)C1c1ccccc1 (stereo not drawn)	17	10	nt	25	nt	-6
O=C(Nc1ccccc1C(=O)NC1CC1)c1ccccc1F	3	-22	3	-2	4	-14
CC(CCc1ccccc1)NC(=O)COC(=O)c1cc(NS(=O)(=O)c2ccc(Cl)c([N+](=O)[O-])c2)ccc1O (stereo not drawn)	-16	57*	3	45	-10	55*
SMILES	TWEAK-Fn14 inh	Peg3 prom inh	TRPM1 prom inh	TROY NFkB inh	LMP1 NFkB inh	HIF-2a inh
Cc1cc(N2CCN(C)CC2)nc2ccc(NC(=S)NCCN3CCc4ccccc4C3)cc12	-17	61*	78*	2	-41	7
COCCNC(=O)C1(C)CCN(C(=O)c2sc(-c3ccccc3)nc2C)C1 (stereo not drawn)	0	16	nt	-21	nt	10
CCCCCC(=O)N1C[C@@H](O)[C@H](n2cc(COC(=O)c3ccccc3)nn2)C[C@@H]1c1ccccc1	-1	-6	nt	7	4	5
Cc1c(Cl)cccc1NC(=O)CNCc1ccccc1F	15	9	0	33	2	14
Cc1csc(N2CCN(c3cc4c(cc3Cl)nc(-c3ccncc3)n4CCCN3CCCC3)CC2)n1	0	-3	90*	6	6	18
Cc1cccc(N2C(=O)N3[C@H]4c5ccccc5OC[C@@H]4[C@@H](c4ccccc4)[C@@]3(C)C2=O)c1	-19	8	4	-5	12	20
COc1cc(/C=C(\C#N)c2nnc(N3CCOCC3)n2-c2ccccc2)ccc1O	-8	6	11	4	2	-5
CCCCOc1ccc(N=Cc2ccc[nH]2)cc1	67*	-2	25	73*	-5	13
CCCc1nc2oc3c(NCCN(C)C)ncnc3c2c2c1CCCC2	-57	68*	76*	4	-33	38
CN(C(=O)COc1ccccc1C(=O)NCCOc1ccccc1)c1ccccc1	88*	106*	28	62*	13	-10
CCc1ccc(N(CC(=O)NC(C)(C)C)C(=O)CCC(=O)Nc2ccccn2)cc1	5	13	10	13	-3	12
Cc1nnc(NC(=O)c2sc3nc(-c4cccs4)cc(C(F)(F)F)c3c2N)s1	74*	26	28	60*	-1	-8
Cc1ccc(NC2Sc3ccccc3NC2=O)cc1 (stereo not drawn)	56*	-194	-70	9	-1	-199
CCc1nc2ccccc2c(C(=O)OCc2nc3ccccc3c(=O)[nH]2)c1C	37	44	10	30	-10	-6
CC(=O)Oc1ccc(OC(C)=O)c(SCCCCCCl)c1	76*	14	2	-15	-72	-4
O=C(Nc1cccc(-c2nnc(-c3ccccc3)o2)c1)c1ccc(Br)o1	40	1	-13	58*	-4	-92
CC(=O)Oc1ccc(-c2ccc(C(=O)NCCc3ccc(S(N)(=O)=O)cc3)cc2)cc1	-4	-17	-10	-9	-18	6
COC(=O)Cn1c(=O)c(C(=O)CCl)c(N)n(Cc2ccccc2)c1=O	31	81*	51	-2	-9	30
O=C1C=C(c2c(O)ccc3ccccc23)c2ccccc2C1=O	102*	107*	?	49	12	84*
Cc1ccc(-c2nc(N)sc2C)cc1	-5	-65	-11	88*	-3	-93
